This excerpt belongs to a sample that is enriched for hits.
SF-1 inh: SF-1 (human) inhibition; AID 525; CHO-K1 Gal4-SF-1 LBD luciferase reporter; inhibition, % at 10 µM; Q13285; hit rate 0.55% among 65,000;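 active = inhibition above the mean inhibition of all tested compounds plus 3 SD, cut at about 48% in these data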
Target sequence (Q13285 whole entry, looked up, the tested form may be a part): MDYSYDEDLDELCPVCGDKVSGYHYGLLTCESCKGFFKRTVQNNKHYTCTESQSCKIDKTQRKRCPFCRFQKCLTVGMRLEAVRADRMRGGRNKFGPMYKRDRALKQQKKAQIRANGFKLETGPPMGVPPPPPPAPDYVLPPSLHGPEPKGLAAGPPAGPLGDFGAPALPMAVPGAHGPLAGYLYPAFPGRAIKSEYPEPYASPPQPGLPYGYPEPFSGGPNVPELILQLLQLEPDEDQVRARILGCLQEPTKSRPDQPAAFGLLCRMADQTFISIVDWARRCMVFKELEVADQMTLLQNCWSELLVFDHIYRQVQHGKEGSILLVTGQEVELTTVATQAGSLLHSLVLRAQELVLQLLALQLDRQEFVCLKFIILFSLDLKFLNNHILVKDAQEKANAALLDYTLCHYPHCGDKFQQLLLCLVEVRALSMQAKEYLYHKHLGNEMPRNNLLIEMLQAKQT
Large screens that a line does not name were inactive.

CC1(C)COCN1S(=O)(=O)c1ccc(C(=O)Nc2nnc(-c3ccc(Cl)s3)o2)cc1	SF-1 inh 64.9
O=C(COc1ccc(Cl)cc1Cl)NC1CCSC1=O (centres undefined)	none
O=c1oc2ccccc2cc1NCc1ccccc1O	none
O=C(CNC(=O)c1ccccc1C(=O)O)c1ccccc1	none
CC1(C)C2CCC1(C)C(OC(=O)CSc1nc(N)cc(=O)[nH]1)C2 (centres undefined)	none
CCOc1ccc(-c2noc(CCC(=O)O)n2)cc1	SF-1 inh 53
CCn1c2ccccc2c2cc(NC(=O)CSc3nnnn3-c3ccccc3)ccc21	SF-1 inh 70.3
Cn1c(=O)c2c(nc(NC(Cc3ccccc3)C(=O)O)n2Cc2ccccc2)n(C)c1=O (centres undefined)	none
CCOc1cc(N2CCOCC2)c(OCC)cc1NC(=O)CSc1cccc[n+]1[O-]	none
CCOc1ccc(-c2nnc(N)o2)cc1	none
COCCNc1nc2c(c(=O)n(C)c(=O)n2C)n1Cc1cccc(C)c1	none
COCCNC(=O)c1c[nH]c2ccc(OC)cc2c1=O	none
CN(C1CCCCC1)S(=O)(=O)c1ccc(-n2cnnn2)cc1	none
Cn1c(SCc2ccc(F)cc2)nnc1-c1cccs1	none
Fc1ccc(Cn2nnnc2CN2CCc3ccccc3C2)cc1	none
COc1cccc2c1C(=O)c1c(O)c3c(c(O)c1C2=O)C[C@@](O)(C(=O)CO)C[C@@H]3O[C@H]1C[C@H](N)[C@H](O)[C@H](C)O1	SF-1 inh 79.8
c1ccc(N2CCN(c3nc(-c4ccccn4)nc4ccccc34)CC2)cc1	SF-1 inh 51.8
COc1cc(/C=N/O)ccc1OCc1ccc(C(=O)O)cc1	SF-1 inh 90.6
C=C(C)Cn1c(C2CC(=O)N(c3ccccc3F)C2)nc2ccccc21 (centres undefined)	none
O=C(O)c1ccc(COc2c(F)c(F)cc(F)c2F)cc1	none
Cc1c(CCC#N)c(N2CCN(C3CCCCC3)CC2)n2c(nc3ccccc32)c1C#N	none
COc1ccccc1-c1cn(S(=O)(=O)c2ccc(F)cc2)nc1N	none
O=S(=O)(c1ccccc1)N(C1=NCCS1)S(=O)(=O)c1ccccc1	none
O=C(NCc1ccco1)C1CCC(CNS(=O)(=O)c2cccc3cccnc23)CC1 (centres undefined)	none
Cc1ccc(-c2nc(CS(=O)(=O)CC(=O)N3CC(C)CC(C)C3)c(C)o2)cc1 (centres undefined)	none
CCS(=O)(=O)c1ccc2oc(Nc3ccccc3C)nc2c1	none
O=S(=O)(c1ccccc1)c1cccc(S(=O)(=O)N2CCCCC2)c1	none
CCOC(=O)N1CCC(NC(=O)c2cnn3cccnc23)CC1	none
Cc1c(Cl)cccc1NC(=O)NC1CCCCC1	none
CCn1cc(Br)c(C(=O)Nc2cccc(SC)c2)n1	none
COc1cccc(-c2nnc(Nc3nc4c(F)cccc4s3)o2)c1	none
Cc1cc(-n2c(C)cc(C(=O)CSc3ncnc4ccccc34)c2C)no1	SF-1 inh 70.7
c1ccc2c(c1)CCN(c1nc3cc4c(cc3s1)OCCO4)C2	SF-1 inh 59.8
COc1ccc(CNc2ccc3c(c2)nc(C)n3C)cc1	none
CCOc1ccc(-c2nc(CSCC(=O)NCc3ccco3)c(C)o2)cc1	SF-1 inh 94.5
Nc1ccc(-c2nc3c(Cl)cc(N)cc3[nH]2)cc1	SF-1 inh 55.2
Cn1c(=O)c2c(ncn2CCCNC2=CC(C)(C)CC(=O)C2)n(C)c1=O	none
COC(=O)c1sccc1NC(=O)CN1CCN(c2ccc(F)cc2)CC1	none
CN(C(=O)c1cnc2n(c1=O)CCS2)C1CCCCC1	none
O=C(COc1ccc(-c2nnco2)cc1)NC1CCCc2ccccc21 (centres undefined)	none
O=c1cc(O)nc2n1CCCS2	none
CC1CN(c2nc(-c3ccccc3)nc3ccccc23)CC(C)O1 (centres undefined)	none
CC1CCCCN1C(=O)C1CC(c2ccc(F)cc2)=NO1 (centres undefined)	none
COc1ccc(C(=O)Nc2nc3ccccc3[nH]2)cc1OC	none
CCN(CC)c1ccc2cc(-c3nnc(-c4ccncc4)o3)c(=O)oc2c1	none
Cn1c(=O)c2c(nc(NCc3ccco3)n2C/C=C/c2ccccc2)n(C)c1=O	SF-1 inh 53.1
COC(=O)COc1ccc(S(=O)(=O)NCc2ccncc2)cc1	none
CC(=O)c1cccc(NC(=O)CN(c2ccc(C)cc2)S(=O)(=O)c2cccc3nonc23)c1	none
CC(=O)c1sc(Nc2nc3ccc(F)cc3s2)nc1C	none
CC(C)Nc1nc(SCC(=O)Nc2ccccc2)nc(N2CCOCC2)n1	none
CCN(CC)c1ccc2c(c1)CCCN2	none
CCC(OC(=O)c1ccco1)C(=O)NCc1ccco1 (centres undefined)	none
Cc1ccc(-n2nc(C)c(C3C(C#N)=C(N)OC4=C3C(=O)CC(C)(C)C4)c2Cl)cc1 (centres undefined)	none
c1cncc(-c2nnc(SCc3nc4ccccc4[nH]3)o2)c1	SF-1 inh 56.3
COc1ccc(C2(CN(C(C)=O)C(C)=O)CCCC2)cc1OC	none
COc1cccc(C(=O)Nc2ccc(NC(C)=O)cn2)c1	none
O=c1[nH]c(N2CCOCC2)nc2ncn(Cc3ccccc3)c12	none
CC(C)CCNC(=O)C1CCN(S(=O)(=O)c2ccc3c(c2)CCC(=O)N3)CC1	none
O=C(NCc1ccc(F)cc1)C1C2C=CC3(CN(Cc4cccnc4)C(=O)C13)O2 (centres undefined)	none
COc1ccc(C(NC(C)=O)c2ccc3cccnc3c2O)c(OC)c1 (centres undefined)	SF-1 inh 82
